Measurements published in the supplement of paper PMC5940239.

Legend:
[1] = system: Madurella mycetomatis MM55; conditions: 7 days
[2] = system: Madurella mycetomatis MM55; test: IC90; higher = less potent; conditions: 7 days
[3] = system: Madurella mycetomatis MM55; test: percent growth relative to solvent control; higher = less inhibition, active = 20 or less; conditions: 100 µM; 7 days

Structure (SMILES)	IC50 [1] [µM]	IC90 [2] [µM]	percent growth [3]
Cn1c(=O)c2c(S(C)(=O)=O)snc2n(C)c1=O	60	91.5	-0.615% (active)
COc1cc2ncnc(NC3CCN(Cc4ccccc4)CC3)c2cc1OC	66.6	92.3	-1.64% (active)
O=C(c1cc2ccccc2o1)N1CCN(Cc2ccc3c(c2)OCO3)CC1	45.1	87.5	3.51% (active)
c1cncc(NCc2ccc(-c3cc4ccncc4cc3OC3CCNCC3)s2)c1	53.9	88.5	-3.08% (active)
CC1=Nc2ccc(Cl)cc2C(O)(c2ccc(C)cc2)N1CCN1CCCCC1 (stereo unspecified)	49.3	92.3	2.85% (active)
CCOc1ccc2cc(-c3nn(CC4CCN(C)CC4)c4ncnc(N)c34)ccc2c1	51.8	87.8	-3.52% (active)
O=C(C1CCN(c2cc(-n3cccc3)ncn2)CC1)N1CCc2ccccc2C1	62.1	91.5	3.17% (active)
COc1cccc(-c2nc3c(N4CCCC4)cccc3n2CC2CCCN2)n1 (stereo unspecified)	37.4	84	-0.727% (active)
COc1ccc(C(=N)N)cc1-c1cn(-c2ccc(C(=N)N)cc2)nn1	56.6	89.2	-3.41% (active)
CCN(CC)CCCCCCNc1cc(OC)cc2c(C)ccnc12	9.8	17.8	-1.36% (active)
CC(Oc1ccccc1)C(=O)Nc1nc(-c2ccccn2)cs1 (stereo unspecified)	10.1	18.5	1.36% (active)
COc1cccc(-c2cc3c(Nc4cccnc4)nccc3[nH]2)c1	51.8	92.5	2.45% (active)
NCC(c1cccs1)S(=O)(=O)c1ccccc1 (stereo unspecified)	53.9	91.8	1.47% (active)
NC(CC(=O)c1ccc(Cl)cc1Cl)C(Cl)(Cl)Cl (stereo unspecified)	58.1	95	5.11% (active)
O=C1N(Cc2cc3ccccc3s2)CC2CN(Cc3ccccc3)CCN12 (stereo unspecified)	57.6	91.8	0.636% (active)
c1ccc(Oc2ccc(-c3cc(C4CCOCC4)[nH]n3)cc2)cc1	35.6	57	4.02% (active)
c1ccc(-c2[nH]c3ccccc3c2C(c2ccccn2)N2CCCC2)cc1 (stereo unspecified)	34.8	94.6	5.96% (active)
CN(C)c1cc(NC(=O)Nc2ccccc2)c2ccccc2n1	14.2	59.1	8.07% (active)
C[C@@H]1[C@H](O)[C@@H](C)/C=C/C=C/C=C/C=C/C=C/C=C/C=C/[C@H](O[C@@H]2O[C@H](C)[C@@H](O)[C@H](N)[C@@H]2O)C[C@@H]2O[C@](O)(C[C@@H](O)C[C@@H](O)[C@H](O)CC[C@@H](O)C[C@@H](O)CC(=O)O[C@H]1C)C[C@H](O)[C@H]2C(=O)O	9.7	20.1	7.03% (active)
CN1CCN(c2cc(-c3ccc(F)cc3)nc(-c3ccncc3)n2)CC1	37.1	91.2	2.98% (active)
CCCn1c(NC(=O)c2ccc3ccccc3n2)nc2ccccc21	3.7	9.85	-3.5% (active)
C[C@H](C(N)=O)N1CCCC[C@H]1c1ccc(OCc2cccc(F)c2)cc1	64.2	94.4	2.85% (active)
Cc1ncc(-c2ccnc(Nc3ccc(S(C)(=O)=O)cc3)n2)n1C(C)C	65.9	96.9	6.23% (active)

Structure (SMILES)	IC50 [1] [µM]	IC90 [2] [µM]	percent growth [3]
O=C([C@@H](c1ccc(Cl)cc1)c1cccnc1)N1CCN(c2ccc(C(F)(F)F)cc2)CC1	1.35	3.4	4.17% (active)
CCC(Sc1nc2ccccc2o1)C(=O)Nc1nccs1 (stereo unspecified)	37.1	56.5	0.757% (active)
CC(C)(C)n1nc(-c2ccccc2)c2c(N)ncnc21	49.4	96.4	10.4% (active)
O=C(Nc1ccc(C(F)(F)F)c(C(F)(F)F)c1)c1cc(Cl)ccc1O	1.45	3.8	-2.39% (active)
COc1ccc(OC(C)C(=O)Nc2ccc(Cl)cc2C)cc1 (stereo unspecified)	26.9	54.5	0.806% (active)
COc1ccccc1CNC(=O)c1cc(C2CC2)nc2c1cnn2C(C)C	51.9	88.8	-2.92% (active)
CN1CCC(c2cc(-c3ccncc3)c(-c3ccc(F)cc3)[nH]2)CC1	56.4	91.6	1.72% (active)
Cc1ccc2nc(C)c(-c3ccn(Cc4ccccc4)n3)n2c1	39.8	90.8	2.95% (active)
COc1cccc(-n2nnnc2S(=O)(=O)Cc2ccccc2)c1	45.7	90	1.14% (active)
COc1cncc(-c2cncc(N3CCN(c4ccncc4)CC3)n2)c1	28.2	52.1	-0.286% (active)
CCOC(=O)c1c(NC(=O)c2c(F)c(F)c(F)c(F)c2F)sc(C(N)=O)c1C	60.5	92.8	1.26% (active)
c1ccc2c(c1)CN(CC1CC1)CC1(CCN(Cc3c[nH]c4cnccc34)CC1)O2	62.9	96	5.33% (active)
CCc1c(C)nc(-n2nc(C)cc2NC(=O)c2ccccc2SC)[nH]c1=O	6.75	15.1	2.44% (active)
Cc1cc(C)c2cc(C(=O)NC3CCCCCCC3)[nH]c2c1	64.9	94.3	2.52% (active)
CCCc1ccc(S(=O)(=O)Nc2ccc(CN3CCN(CC4CC4)CC3)cc2)cc1	63.1	91.8	-0.983% (active)
CC(C)(C)c1ccc(N[C@@H]2CCCC[C@H]2NC(=O)c2ccco2)cc1	53	89.7	-1.4% (active)
COc1ccc(C2(C(=O)Nc3ccc(Br)cc3)CCCC2)cc1	–	–	56.2% (inactive)
COc1ccccc1OCCCCn1c(C2CC2)nc2ccccc21	52.1	92.7	2.84% (active)
O[C@@H](c1cc(C(F)(F)F)nc2c(C(F)(F)F)cccc12)[C@H]1CCCCN1	38.8	71.5	-1.36% (active)
O=C(c1ccc(NCCO)cc1)C1C[C@H]1c1ccc(Cl)cc1 (stereo partly specified)	12.2	38	4.06% (active)
CNC1C(OC2C(OC3C(O)C(O)C(NC(=N)N)C(O)C3NC(=N)N)OC(C)C2(O)C=O)OC(CO)C(O)C1O (stereo unspecified)	–	–	119% (inactive)
CNC(=O)c1nn(C)c2c1C(C)(C)Cc1cnc(Nc3ccc(N4CCN(C)CC4)cc3)nc1-2	10.7	21.5	0.489% (active)
